In ChEMBL document CHEMBL3988442, “University of Dundee, Small-Polar-MMV Screening Library” (2021) one finds Percent Effect data, which are given here for ten compounds.

Parameters in all cases: scale not given: direction of the effect not stated beside the values
Assay [1] addresses Protein translocase subunit SecA (Escherichia coli (strain K12)) (UniProt P10408). The experiment in a line: Assay to Identify E. coli SecA ATPase Inhibitors. Particulars: 30 µM. The assay is classed as functional.
In assay [2] the target is T1, Ubiquitin-activating enzyme e1, putative (Leishmania donovani (strain BPK282A1)) (UniProt E9BSI1).
T1 sequence (whole entry): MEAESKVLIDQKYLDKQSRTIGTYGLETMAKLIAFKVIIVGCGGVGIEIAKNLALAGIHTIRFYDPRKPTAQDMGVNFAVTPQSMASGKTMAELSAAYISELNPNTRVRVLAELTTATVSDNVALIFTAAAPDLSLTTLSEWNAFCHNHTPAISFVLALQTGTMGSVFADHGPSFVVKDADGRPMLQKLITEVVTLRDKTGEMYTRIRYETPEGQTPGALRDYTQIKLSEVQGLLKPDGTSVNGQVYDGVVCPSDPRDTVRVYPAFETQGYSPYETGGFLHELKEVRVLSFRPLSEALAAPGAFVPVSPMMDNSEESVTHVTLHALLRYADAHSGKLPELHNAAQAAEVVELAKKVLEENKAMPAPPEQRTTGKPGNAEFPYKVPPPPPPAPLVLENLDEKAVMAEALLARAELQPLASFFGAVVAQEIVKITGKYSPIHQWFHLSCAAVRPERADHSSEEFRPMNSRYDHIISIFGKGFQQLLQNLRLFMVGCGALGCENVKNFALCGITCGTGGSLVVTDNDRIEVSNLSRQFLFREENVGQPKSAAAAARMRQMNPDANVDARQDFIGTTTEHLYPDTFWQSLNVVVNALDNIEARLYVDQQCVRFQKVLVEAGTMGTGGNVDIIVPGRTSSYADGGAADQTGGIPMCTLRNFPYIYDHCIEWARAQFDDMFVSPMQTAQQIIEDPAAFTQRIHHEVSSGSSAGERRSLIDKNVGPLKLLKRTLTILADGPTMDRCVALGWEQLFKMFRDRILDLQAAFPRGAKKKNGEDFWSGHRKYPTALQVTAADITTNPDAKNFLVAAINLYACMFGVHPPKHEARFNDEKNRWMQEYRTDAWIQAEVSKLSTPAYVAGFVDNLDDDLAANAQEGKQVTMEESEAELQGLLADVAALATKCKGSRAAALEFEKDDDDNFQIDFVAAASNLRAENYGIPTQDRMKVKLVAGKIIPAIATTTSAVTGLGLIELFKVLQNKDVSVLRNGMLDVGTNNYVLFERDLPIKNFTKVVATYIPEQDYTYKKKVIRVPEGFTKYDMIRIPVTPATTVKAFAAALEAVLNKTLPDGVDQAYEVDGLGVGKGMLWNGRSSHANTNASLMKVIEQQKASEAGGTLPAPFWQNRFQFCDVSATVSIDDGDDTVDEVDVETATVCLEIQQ
As to the kind of experiment: Leishmania donovani Ubiquitin Activating Enzyme (LdE1). The assay is classed as functional. Particulars: 30 µM.

Assay [3] concerns the target AMP-activated protein kinase, AMPK (Homo sapiens) (UniProt P54646+O43741+P54619+Q9UGJ0+Q9Y478+Q13131+Q9UGI9). As to the kind of experiment: AMP-dependent Kinase enzyme assay. An in vitro enzyme assay that detects ADP turnover that is directly proportional to AMPK activity. This uses naive AMPK that is activated during the assay with MK-8722. The assay is classed as functional. Particulars: 30 µM.

For assay [4], the target named is Sialic acid-binding Ig-like lectin 9 (Homo sapiens) (UniProt Q9Y336). As to the kind of experiment: Hs-Siglec9 ALPHAscreen SOP 20170721. Particulars: 10 µM. For orientation: Alpha assays give light when donor and acceptor beads are brought close together.
In a further assay the test system is Trypanosoma cruzi. As to the kind of experiment: Trypanosoma cruzi phosphomannomutase and mannose-1-phosphate guanylyltransferase assay. The assay is classed as functional. Particulars: 10 µM.
Assay [5] deals with T2, Arginase-2, mitochondrial (Homo sapiens) (UniProt P78540).
T2 sequence (whole entry): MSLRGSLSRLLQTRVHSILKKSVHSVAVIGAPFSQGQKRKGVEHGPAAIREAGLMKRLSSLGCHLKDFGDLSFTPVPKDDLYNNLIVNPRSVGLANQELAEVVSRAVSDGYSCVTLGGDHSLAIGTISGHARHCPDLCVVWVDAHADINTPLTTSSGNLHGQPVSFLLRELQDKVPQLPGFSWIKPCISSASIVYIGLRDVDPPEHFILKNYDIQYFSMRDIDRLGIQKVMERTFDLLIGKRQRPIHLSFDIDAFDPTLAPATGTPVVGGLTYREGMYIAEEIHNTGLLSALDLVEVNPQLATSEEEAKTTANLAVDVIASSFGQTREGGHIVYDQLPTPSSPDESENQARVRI
As to the kind of experiment: in vitro enzyme assay to detect the production of urea directly proportional to the activity of Arginase II. Further: in the data most compounds retested in dose-response had high values. The assay is classed as functional. Particulars: 33.3 µM.

Assay [6] concerns the target T3, Proteasome subunit beta (Trypanosoma cruzi) (UniProt O96673).
T3 sequence (whole entry): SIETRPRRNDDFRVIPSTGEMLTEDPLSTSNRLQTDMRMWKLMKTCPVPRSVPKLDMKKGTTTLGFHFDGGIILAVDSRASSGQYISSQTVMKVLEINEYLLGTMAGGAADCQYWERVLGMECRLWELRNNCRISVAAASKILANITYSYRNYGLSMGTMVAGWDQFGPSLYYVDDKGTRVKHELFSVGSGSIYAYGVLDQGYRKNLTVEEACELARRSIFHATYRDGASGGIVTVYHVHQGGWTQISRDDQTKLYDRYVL
The experiment in a line: Trypanosoma cruzi proteasome chymotrypsin-like activity (TcProtChymo) assay. Further: in the data most compounds retested in dose-response had high values. Particulars: 9.37 µM. The assay is classed as functional.

For another assay, the species on record is Homo sapiens. As to the kind of experiment: To identify inhibition of the IFN signalling (Jak-Stat) pathway via expression of an eGFP reporter gene under the control of an IFN-stimulated response element (ISRE) containing MxA promoter. The assay is classed as functional. Particulars: 30 µM. In general terms: A reporter such as luciferase makes a cellular process visible.

The target of assay [7] is T4, Tyrosyl-tRNA synthetase, putative (Trypanosoma cruzi (strain CL Brener)) (UniProt Q4DSP6).
T4 sequence (whole entry): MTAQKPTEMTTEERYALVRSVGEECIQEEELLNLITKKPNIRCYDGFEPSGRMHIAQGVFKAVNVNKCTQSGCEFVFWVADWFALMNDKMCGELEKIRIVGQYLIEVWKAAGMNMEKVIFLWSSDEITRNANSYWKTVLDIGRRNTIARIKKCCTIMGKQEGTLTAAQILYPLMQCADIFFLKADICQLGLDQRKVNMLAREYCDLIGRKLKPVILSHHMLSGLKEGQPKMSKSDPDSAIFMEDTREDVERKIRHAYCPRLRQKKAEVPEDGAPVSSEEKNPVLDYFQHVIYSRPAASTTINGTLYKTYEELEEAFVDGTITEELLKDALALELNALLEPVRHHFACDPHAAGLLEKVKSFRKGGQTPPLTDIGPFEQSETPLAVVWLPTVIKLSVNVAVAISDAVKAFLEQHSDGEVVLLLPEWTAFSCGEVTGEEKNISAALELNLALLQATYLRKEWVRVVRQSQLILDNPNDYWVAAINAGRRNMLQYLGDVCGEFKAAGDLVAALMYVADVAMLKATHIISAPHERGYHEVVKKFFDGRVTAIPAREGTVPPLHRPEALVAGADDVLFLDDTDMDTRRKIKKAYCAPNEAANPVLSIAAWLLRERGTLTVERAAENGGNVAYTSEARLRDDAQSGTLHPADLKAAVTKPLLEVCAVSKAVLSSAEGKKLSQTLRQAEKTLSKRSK
The experiment in a line: Trypanosoma cruzi tyrosyl tRNA synthetase (TcYRS) _High Tyrosine SOP. Further: in the data most compounds retested in dose-response had high values. The assay is classed as functional. Particulars: 30 µM.

For assay [8], the target named is T4, Tyrosyl-tRNA synthetase, putative (Trypanosoma cruzi (strain CL Brener)). As to the kind of experiment: Trypanosoma cruzi tyrosyl tRNA synthetase (TcYRS) SOP. The assay is classed as functional. Particulars: 30 µM.
Assay [9] deals with Chromo domain-containing protein 1 (Saccharomyces cerevisiae (strain ATCC 204508 / S288c) (Baker's yeast)) (UniProt P32657). As to the kind of experiment: ScCHD-1 Enzyme Inhibition Assay. Further: in the data most compounds retested in dose-response had high values. The assay is classed as functional. Particulars: 30 µM.

For some assays here: Measured potencies and affinities stand elsewhere.

Chain of Chromo domain-containing protein 1 (Saccharomyces cerevisiae (strain ATCC 204508 / S288c) (Baker's yeast)) (P32657 whole entry, the tested form may be a part): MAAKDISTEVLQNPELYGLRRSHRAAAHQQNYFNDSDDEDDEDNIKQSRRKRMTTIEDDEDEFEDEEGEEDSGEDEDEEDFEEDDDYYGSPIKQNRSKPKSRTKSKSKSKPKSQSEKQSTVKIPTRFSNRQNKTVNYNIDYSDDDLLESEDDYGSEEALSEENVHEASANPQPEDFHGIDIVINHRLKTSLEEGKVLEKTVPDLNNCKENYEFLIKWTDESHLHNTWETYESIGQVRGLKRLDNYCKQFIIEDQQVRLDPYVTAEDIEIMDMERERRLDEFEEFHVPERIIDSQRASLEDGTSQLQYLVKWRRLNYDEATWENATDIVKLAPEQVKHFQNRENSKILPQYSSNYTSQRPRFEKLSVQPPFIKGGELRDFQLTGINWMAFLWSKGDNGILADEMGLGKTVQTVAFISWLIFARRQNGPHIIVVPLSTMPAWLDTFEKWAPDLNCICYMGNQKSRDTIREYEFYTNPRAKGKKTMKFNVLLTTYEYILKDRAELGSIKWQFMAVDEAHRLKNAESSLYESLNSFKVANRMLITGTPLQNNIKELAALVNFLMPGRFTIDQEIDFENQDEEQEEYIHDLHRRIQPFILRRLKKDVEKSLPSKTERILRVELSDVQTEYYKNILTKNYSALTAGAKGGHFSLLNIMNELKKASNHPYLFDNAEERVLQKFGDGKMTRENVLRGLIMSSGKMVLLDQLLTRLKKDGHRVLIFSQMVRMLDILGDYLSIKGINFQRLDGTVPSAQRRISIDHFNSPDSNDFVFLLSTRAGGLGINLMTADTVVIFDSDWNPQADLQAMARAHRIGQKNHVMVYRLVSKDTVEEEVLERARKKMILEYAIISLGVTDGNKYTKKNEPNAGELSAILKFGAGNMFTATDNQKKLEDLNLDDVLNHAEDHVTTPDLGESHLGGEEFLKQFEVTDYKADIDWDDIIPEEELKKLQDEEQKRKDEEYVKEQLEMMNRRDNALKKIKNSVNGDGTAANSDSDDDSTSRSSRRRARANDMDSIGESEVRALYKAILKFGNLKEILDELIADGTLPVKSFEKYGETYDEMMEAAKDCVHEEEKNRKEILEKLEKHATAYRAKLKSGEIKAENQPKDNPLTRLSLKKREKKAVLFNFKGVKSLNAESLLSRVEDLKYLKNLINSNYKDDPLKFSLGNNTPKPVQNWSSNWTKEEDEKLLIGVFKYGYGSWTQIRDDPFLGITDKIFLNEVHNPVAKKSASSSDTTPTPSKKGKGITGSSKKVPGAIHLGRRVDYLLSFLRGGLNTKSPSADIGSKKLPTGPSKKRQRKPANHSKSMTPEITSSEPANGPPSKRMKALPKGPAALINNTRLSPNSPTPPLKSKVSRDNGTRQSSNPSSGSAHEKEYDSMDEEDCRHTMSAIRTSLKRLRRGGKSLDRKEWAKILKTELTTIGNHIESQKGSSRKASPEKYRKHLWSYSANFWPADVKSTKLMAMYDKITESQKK
Chain of Sialic acid-binding Ig-like lectin 9 (Homo sapiens) (Q9Y336 whole entry): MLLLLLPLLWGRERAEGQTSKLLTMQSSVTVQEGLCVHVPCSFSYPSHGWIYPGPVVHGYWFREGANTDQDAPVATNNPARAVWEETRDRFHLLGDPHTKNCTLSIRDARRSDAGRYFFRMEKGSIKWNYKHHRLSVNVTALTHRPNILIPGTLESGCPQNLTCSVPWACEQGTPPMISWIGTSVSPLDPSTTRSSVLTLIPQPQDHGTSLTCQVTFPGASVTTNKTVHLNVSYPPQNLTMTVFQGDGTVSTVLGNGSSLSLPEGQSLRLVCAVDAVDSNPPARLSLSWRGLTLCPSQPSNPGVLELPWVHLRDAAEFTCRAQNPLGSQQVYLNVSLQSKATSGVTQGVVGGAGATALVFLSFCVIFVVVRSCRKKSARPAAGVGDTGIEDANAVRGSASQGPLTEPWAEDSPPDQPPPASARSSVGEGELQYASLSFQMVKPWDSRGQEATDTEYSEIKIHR
Chain of Protein translocase subunit SecA (Escherichia coli (strain K12)) (P10408 whole entry): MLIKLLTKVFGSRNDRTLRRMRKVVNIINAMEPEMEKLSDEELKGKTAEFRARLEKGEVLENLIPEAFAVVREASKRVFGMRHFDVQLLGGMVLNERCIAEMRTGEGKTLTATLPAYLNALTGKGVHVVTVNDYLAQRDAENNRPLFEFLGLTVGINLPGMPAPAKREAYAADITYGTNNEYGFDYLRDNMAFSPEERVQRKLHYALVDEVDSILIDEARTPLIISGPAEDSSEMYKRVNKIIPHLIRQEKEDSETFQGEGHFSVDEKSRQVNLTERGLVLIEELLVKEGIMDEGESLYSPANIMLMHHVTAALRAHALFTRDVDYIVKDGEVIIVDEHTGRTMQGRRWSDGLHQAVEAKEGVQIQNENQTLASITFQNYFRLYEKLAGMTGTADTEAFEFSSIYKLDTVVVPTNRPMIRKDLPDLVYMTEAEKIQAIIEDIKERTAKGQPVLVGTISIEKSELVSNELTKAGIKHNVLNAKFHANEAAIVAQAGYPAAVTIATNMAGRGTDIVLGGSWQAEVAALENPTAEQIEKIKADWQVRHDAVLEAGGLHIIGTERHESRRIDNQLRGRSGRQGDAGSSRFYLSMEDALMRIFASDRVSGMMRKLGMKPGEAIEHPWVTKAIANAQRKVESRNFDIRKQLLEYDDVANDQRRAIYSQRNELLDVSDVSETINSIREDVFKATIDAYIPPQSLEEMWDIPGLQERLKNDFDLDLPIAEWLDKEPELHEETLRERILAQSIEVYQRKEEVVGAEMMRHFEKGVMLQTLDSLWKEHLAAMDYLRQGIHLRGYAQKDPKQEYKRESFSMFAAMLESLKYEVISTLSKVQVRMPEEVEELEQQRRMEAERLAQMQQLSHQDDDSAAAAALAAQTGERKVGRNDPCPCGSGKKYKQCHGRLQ

As to `Cc1nc(C)n(CC2CCCN(c3ncnc4ccsc34)C2)n1` (stereo not given), the Percent Effect is -0.224% in assay [1]; 10.8% in [2]; 4.37% in [3]; -5.33% in assay [4]; -7.08% with Trypanosoma cruzi; 1.2% in [5]. Further, the Percent Effect in assay [6] is 14.2%; in the assay filed under Homo sapiens, 73.4%; in [7], 6.4%; in [8] it was 16.1%; in assay [9], -6.75%.

For `c1ccc(OCC2CC3(CCN(c4ncccn4)CC3)CO2)nc1` (stereo not given), the Percent Effect in [1] is -0.807%; in assay [2] it was 1.33%; in [3], 3.04%; in assay [4], -2.52%; in the assay with Trypanosoma cruzi, -1.57%; in assay [5], -5.46%. Besides, the Percent Effect is 10.9% in [6]; 14% in the assay listed under Homo sapiens; 0% in assay [7]; -2.56% in [8]; -5.94% in [9].

Regarding `O=C(c1n[nH]c(=O)c2ccccc12)N1CCCCC1c1ccn[nH]1` (stereo not given), the Percent Effect in assay [1] was -1.96%; in assay [2], 1.35%; in assay [3], 14.9%; in assay [4], -7.74%; in the assay with Trypanosoma cruzi it was -5.53%; in assay [5], -8.12%. In addition, the Percent Effect in assay [6] is 1.72%; in the assay filed under Homo sapiens, 0.863%; in assay [7], 4.3%; in [8], 6.49%; in assay [9] it was -5.69%.

Take `O=C(NC(CO)CO)c1coc(COc2cccc(F)c2)n1`: the Percent Effect in assay [1] was -2.81%; in assay [2] it was 18.9%; in assay [3], 1.42%; in [4], 15.9%; with Trypanosoma cruzi, 2.44%; in assay [5] it was 10.2%. For the same compound, the Percent Effect in assay [6] was 9.19%; in the assay listed under Homo sapiens, -0.407%; in assay [7] it was 7.53%; in assay [8], 21%; in assay [9], -4.2%.

Turning to `CN(Cc1cn2c(n1)CN(c1ncc(F)cn1)CC2)Cc1ccco1`, the Percent Effect in assay [1] is -3.08%; in assay [2] it was 13.3%; in [3], -4.28%; in [4], -1.26%; in the assay with Trypanosoma cruzi, 0.197%; in assay [5], 4.89%. For the same compound, the Percent Effect in [6] was 20.7%; in the assay listed under Homo sapiens, 1.67%; in assay [7] it was 9.57%; in assay [8] it was 21.8%; in assay [9], -5.99%.

In the case of `CCc1ncncc1C(=O)N1CCN(Cc2ccco2)CC1`, the Percent Effect is -3.87% in assay [1]; 0% in assay [2]; 2.99% in assay [3]; -2.08% in assay [4]; -4.2% with Trypanosoma cruzi; 3.24% in assay [5]. For the same compound, the Percent Effect in assay [6] was 0.592%; in the assay listed under Homo sapiens, 4.36%; in assay [7] it was -3.45%; in assay [8], -11.1%; in [9], 2.25%.

In the case of `Cc1nn(C)c(C)c1CC(=O)N1CCC(Nc2cccnn2)CC1`, the Percent Effect in assay [1] was -5.77%; in assay [2], -13.2%; in assay [3] it was -1.31%; in assay [4], -4.49%; in the assay with Trypanosoma cruzi, 9.59%; in assay [5], -1.92%. In addition, the Percent Effect in [6] is 5.85%; in the assay listed under Homo sapiens it was 9.42%; in [7] it was 5.39%; in assay [8], 9.76%; in [9] it was -11.7%.

For `Cc1cccnc1CNc1cc(N2CCCC2CO)ncn1` (stereo not given), the Percent Effect in assay [1] is -2.07%; in assay [2], 2.6%; in [3], -9.88%; in assay [4], 14.4%; with Trypanosoma cruzi it was 2.25%; in assay [5], -3.56%. In addition, the Percent Effect in [6] is 8.11%; in the assay filed under Homo sapiens, 11.7%; in assay [7] it was 2.91%; in assay [8], 9.76%; in assay [9], -6.83%.

As to `O=c1oc(-c2cccs2)nn1CC(O)c1ccccc1` (stereo not given), the Percent Effect was -3.18% in assay [1]; 8% in assay [2]; -5.55% in assay [3]; 2.71% in assay [4]; 0.292% in the assay with Trypanosoma cruzi; -27.6% in [5]. Besides, the Percent Effect in assay [6] was 5.58%; in the assay listed under Homo sapiens it was 7.94%; in [7], 10.4%; in [8], 16.1%; in [9], -4.32%.

`O=C(c1cccc2cccnc12)N1CCCN(c2cccnn2)CC1`: the Percent Effect in [1] is -6.9%; in assay [2], 10.4%; in assay [3], -4.23%; in assay [4] it was 1.47%; in the assay on Trypanosoma cruzi it was 6.37%; in assay [5], 1.9%. Further, the Percent Effect in [6] was 10.8%; in the assay listed under Homo sapiens it was 0.652%; in assay [7] it was 2.86%; in assay [8], 11.8%; in [9], -27.3%.
